Laboratory results from PubChem BioAssay AID1159580 (chemical genetic matrix, 2015).
About 2,000 (36%) of roughly 5,500 compounds were called active. Inconclusive results (about 18%) are left out. Rule as the data show it: active = normalized growth mostly below about 0.91 (no sharp cut-off); inconclusive = no clear call, values can overlap the other calls; inactive = mostly above about 0.92. The list shows a part of the results.

Assay: chemical genetic growth profiling, strain panel (AID 1159580);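 also: tested at 20 µM; growth read once vehicle control cultures reached saturation at 30 °C; 1 = growth at the plate median or of vehicle wells; lower values mean less growth of the strain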
Conditions: S. cerevisiae deletion strains, growth OD
[1] = locus YAL013W, strain DEP1, stronger effect = lower value
[2] = locus YCL061C, strain MRC1, stronger effect = lower value
[3] = locus YDR150W, strain NUM1, stronger effect = lower value
[4] = locus YGR078C, strain PAC10, stronger effect = lower value
[5] = locus YGR229C, strain SMI1, stronger effect = lower value
[6] = locus YHR030C, strain SLT2, stronger effect = lower value
[7] = locus YNL153C, strain GIM3, stronger effect = lower value

Measured: normalized growth

COc1ccccc1NC(=O)N1CCCN(C(=O)c2cccs2)CC1
inactive: [1] 1.01 | locus YBR229C, strain ROT2, stronger effect = lower value 1.02 | [2] 1.02 | locus YDL101C, strain DUN1, stronger effect = lower value 1.03 | locus YDL134C, strain PPH21, stronger effect = lower value 1.01 | [3] 1.05 | locus YEL061C, strain CIN8, stronger effect = lower value 0.994 | [4] 1.01 | [5] 1.01 | [6] 1.03 | locus YHR087W, strain rtc3, stronger effect = lower value 0.986 | locus YJR043C, strain POL32, stronger effect = lower value 1.02 | locus YJR075W, strain HOC1, stronger effect = lower value 1.02 | locus YKL190W, strain CNB1, stronger effect = lower value 1.01 | locus YLR039C, strain RIC1, stronger effect = lower value 1.05 | locus YLR058C, strain SHM2 (second series), stronger effect = lower value 1 | locus YLR085C, strain ARP6, stronger effect = lower value 1.03 | locus YLR262C, strain YPT6, stronger effect = lower value 1.02 | locus YML094W, strain GIM5, stronger effect = lower value 1.02 | locus YMR219W, strain ESC1, stronger effect = lower value 1.01 | locus YMR263W, strain SAP30, stronger effect = lower value 1.04 | [7] 1.01 | locus YNL298W, strain CLA4 (second series), stronger effect = lower value 1.04 | locus YNL322C, strain KRE1, stronger effect = lower value 1.01 | locus YNR030W, strain Alg12, stronger effect = lower value 1.02 | locus YPL055C, strain LGE1, stronger effect = lower value 1.01 | locus YPL241C, strain CIN2, stronger effect = lower value 1.05 | locus YPR135W, strain CTF4, stronger effect = lower value 1.04

OC1CCCCC1N1CCC(c2ccccc2)CC1 (stereo not drawn)
inactive: [1] 0.998 | locus YAL021C, strain ccr4, stronger effect = lower value 0.998 | locus YAL026C, strain drs2, stronger effect = lower value 0.994 | locus YAL030W, strain snc1, stronger effect = lower value 0.992 | locus YAL040C, strain CLN3, stronger effect = lower value 0.998 | locus YBL061C, strain skt5, stronger effect = lower value 0.994 | locus YBR009C, strain hhf1, stronger effect = lower value 0.957 | locus YBR023C, strain chs3, stronger effect = lower value 0.999 | locus YBR171W, strain sec66, stronger effect = lower value 0.99 | locus YBR231C, strain swc5, stronger effect = lower value 0.993 | locus YBR279W, strain paf1, stronger effect = lower value 0.999 | locus YCL011C, strain gbp2, stronger effect = lower value 0.996 | locus YCL016C, strain dcc1, stronger effect = lower value 0.989 | locus YCL061C, strain MRC1 (second series), stronger effect = lower value 1.01 | [2] 0.993 | locus YCL069W, strain vba3, stronger effect = lower value 0.989 | locus YCR088W, strain abp1, stronger effect = lower value 0.983 | locus YDL005C, strain med2, stronger effect = lower value 0.992 | locus YDL040C, strain nat1, stronger effect = lower value 0.993 | locus YDR001C, strain nth1, stronger effect = lower value 0.984 | locus YDR069C, strain doa4, stronger effect = lower value 0.998 | locus YDR137W, strain rgp1, stronger effect = lower value 0.945 | [3] 1 | locus YDR159W, strain sac3, stronger effect = lower value 0.997 | locus YDR195W, strain ref2 0.941 | locus YDR297W, strain sur2, stronger effect = lower value 0.995 | locus YDR334W, strain swr1, stronger effect = lower value 0.996 | locus YDR335W, strain msn5, stronger effect = lower value 0.997 | locus YDR363W, strain ESC2, stronger effect = lower value 1.01 | locus YDR392W, strain spt3, stronger effect = lower value 0.902 | locus YEL003W, strain gim4, stronger effect = lower value 0.994 | locus YEL037C, strain rad23, stronger effect = lower value 0.99 | locus YEL061C, strain CIN8 (second series), stronger effect = lower value 0.989 | locus YER002W, strain NOP16, stronger effect = lower value 0.992 | locus YER015W, strain faa2, stronger effect = lower value 0.992 | locus YER016W, strain bim1, stronger effect = lower value 0.993 | locus YER111C, strain swi4, stronger effect = lower value 0.978 | locus YER155C, strain BEM2 (second series), stronger effect = lower value 0.96 | locus YFR010W, strain ubp6, stronger effect = lower value 0.988 | locus YGL167C, strain pmr1, stronger effect = lower value 0.986 | locus YGL173C, strain kem1, stronger effect = lower value 0.994 | locus YGL227W, strain vid30, stronger effect = lower value 0.988 | locus YGL240W, strain doc1, stronger effect = lower value 1.01 | locus YGL253W, strain hxk2, stronger effect = lower value 0.996 | [4] 1.01 | [5] 1.01 | locus YHR013C, strain ard1, stronger effect = lower value 0.941 | locus YHR027C, strain rpn1, stronger effect = lower value 0.988 | [6] 0.979 | locus YHR079C, strain IRE1, stronger effect = lower value 0.983 | locus YHR142W, strain chs7, stronger effect = lower value 1.01 | locus YJL092W, strain hpr5, stronger effect = lower value 0.989 | locus YJL095W, strain BCK1 (second series), stronger effect = lower value 0.993 | locus YJL095W, strain BCK1, stronger effect = lower value 0.984 | locus YJL115W, strain asf1, stronger effect = lower value 0.991 | locus YJL129C, strain trk1, stronger effect = lower value 1.02 | locus YJL154C, strain vps35, stronger effect = lower value 0.987 | locus YJL164C, strain tpk1, stronger effect = lower value 1 | locus YJL166W, strain qcr8, stronger effect = lower value 1 | locus YJL187C, strain SWE1, stronger effect = lower value 0.996 | locus YJR066W, strain TOR1, stronger effect = lower value 0.934 | locus YKL160W, strain elf1, stronger effect = lower value 1.02 | locus YKR026C, strain gcn3, stronger effect = lower value 0.975 | locus YKR091W, strain srl3, stronger effect = lower value 0.983 | locus YLL001W, strain dnm1, stronger effect = lower value 0.981 | locus YLL026W, stronger effect = lower value 0.995 | locus YLL041C, strain sdh2, stronger effect = lower value 0.99 | locus YLR027C, strain aat2, stronger effect = lower value 0.992 | locus YLR113W, strain HOG1, stronger effect = lower value 0.999 | locus YLR221C, strain rsa3, stronger effect = lower value 1.01 | locus YLR258W, strain gsy2, stronger effect = lower value 0.984 | locus YLR262C, strain YPT6 (second series), stronger effect = lower value 0.945 | locus YLR320W, strain mms22, stronger effect = lower value 0.998 | locus YLR342W, strain FKS1, stronger effect = lower value 0.981 | locus YLR357W, strain rsc2, stronger effect = lower value 0.979 | locus YLR370C, strain arc18, stronger effect = lower value 0.992 | locus YLR384C, strain iki3, stronger effect = lower value 0.983 | locus YML120C, strain ndi1, stronger effect = lower value 1.02 | locus YMR058W, strain fet3, stronger effect = lower value 0.999 | locus YMR125W, strain sto1, stronger effect = lower value 0.988 | locus YMR129W, stronger effect = lower value 0.985 | locus YMR205C, strain PFK2, stronger effect = lower value 0.953 | locus YMR231W, strain pep5, stronger effect = lower value 0.988 | locus YMR307W, strain GAS1, stronger effect = lower value 0.991 | locus YNL071W, strain lat1, stronger effect = lower value 0.999 | locus YNL128W, strain TEP1, stronger effect = lower value 0.978 | [7] 0.997 | locus YNL175C, strain NOP13, stronger effect = lower value 0.994 | locus YNL183C, strain NPR1, stronger effect = lower value 0.937 | locus YNL197C, strain WHI3, stronger effect = lower value 0.993 | locus YNL209W, strain ssb2, stronger effect = lower value 0.993 | locus YNL224C, strain SQS1, stronger effect = lower value 0.997 | locus YNL248C, strain rpa49, stronger effect = lower value 1.02 | locus YNL322C, strain KRE1 (second series), stronger effect = lower value 0.992 | locus YNR049C, strain mso1, stronger effect = lower value 0.989 | locus YOR001W, strain rrp6, stronger effect = lower value 1.01 | locus YOR070C, strain gyp1, stronger effect = lower value 0.992 | locus YOR080W, strain dia2, stronger effect = lower value 0.988 | locus YOR083W, strain WHI5 (second series), stronger effect = lower value 1 | locus YOR083W, strain WHI5, stronger effect = lower value 1.02 | locus YOR106W, strain vam3, stronger effect = lower value 1.02 | locus YOR231W, strain MKK1, stronger effect = lower value 0.986 | locus YOR265W, strain rbl2, stronger effect = lower value 0.993 | locus YOR270C, strain vph1, stronger effect = lower value 1 | locus YOR290C, strain snf2, stronger effect = lower value 0.911 | locus YPL051W, strain arl3, stronger effect = lower value 0.999 | locus YPL078C, strain atp4, stronger effect = lower value 1.01 | locus YPL106C, strain sse1, stronger effect = lower value 0.98 | locus YPL240C, strain hsp82, stronger effect = lower value 1 | locus YPL256C, strain CLN2, stronger effect = lower value 1
